Screens deposited in PubChem BioAssay by National Center for Advancing Translational Sciences (NCATS).
Compounds with a hit are over-represented: about 2.6% of the library has one in this group of screens.
Anthrax LT inh = blocks cellular internalization of anthrax lethal toxin | Cells, anthrax lethal toxin internalization, FRET ratio (460/530) | Potency, µM (series often up to 40 µM), for inactives: at the top dose activity change, negative = inhibition, actives largely listed as inhibitors | 70,000 tested, 0.67% active | AID 912; also: % is scaled to controls: 0 for no effect and ±100 for the full control effect; nearly all actives have a fitted effect of over 50% in size
AmpC nodet inh = AmpC beta-lactamase inhibition, detergent-free assay; AmpC nitrocefin hydrolysis, absorbance 480 nm, no detergent; Potency, µM (doses to about 28.7 µM), for inactives: at the highest dose activity change, negative = inhibition; 71,000 tested, 1.8% active; AID 585; also: % of control where 0% means no effect
Target sequence (P00811 whole entry, looked up): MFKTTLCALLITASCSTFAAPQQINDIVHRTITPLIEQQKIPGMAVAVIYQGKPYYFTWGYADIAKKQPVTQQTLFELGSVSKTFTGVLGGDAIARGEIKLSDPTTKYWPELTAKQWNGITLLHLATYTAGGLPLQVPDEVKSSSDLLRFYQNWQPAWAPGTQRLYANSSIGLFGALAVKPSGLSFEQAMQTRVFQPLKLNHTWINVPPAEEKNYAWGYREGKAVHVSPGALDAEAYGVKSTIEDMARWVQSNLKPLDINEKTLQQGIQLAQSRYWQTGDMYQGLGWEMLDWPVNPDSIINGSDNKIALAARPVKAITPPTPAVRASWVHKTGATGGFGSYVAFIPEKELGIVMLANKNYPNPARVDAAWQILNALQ
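Enzyme, pH 7.0 phosphate. Compound titrations were pre-incubated with AmpC for 15 min at room temperature before nitrocefin (stock 800 uM) addition; product formation was recorded at 480 nm every 20 s for 4 min.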
Prx2 Sm inh = Schistosoma mansoni Prx2 inhibition; S. mansoni Prx2 activity coupled to TGR/GSH (TGR is thioredoxin glutathione reductase), NADPH fluorescence loss, qHTS; Potency, µM; 65,000 tested, 0.07% active; AID 448
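Prx2 inhibition was measured as reduced NADPH consumption when electrons flowed from NADPH through TGR and glutathione to Prx2 and H2O2. Plates were read kinetically over 8 min; enzyme reagents were held at 4 deg C during dispensing.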
AmpC inh det = AmpC beta-lactamase inhibition, detergent assay | P00811 | AID 584 | purified AmpC, nitrocefin hydrolysis with detergent | 71,000 tested, 0.09% active | Potency, µM (titrated, usually from 28.7 µM), without a hit: at the top dose activity change, negative = inhibition; active = well fitted curve in the direction sought with a large enough effect; inconclusive = small, poorly fitted or top-dose-only effect; also: % is scaled to controls: 0 for no effect and ±100 for the full control effect
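E. coli AmpC (5.3 nM) in 20 mM phosphate pH 7.0 with 0.01% Triton X-100, preincubated 15 min RT with compound; nitrocefin (2 uL of 800 uM stock) hydrolysis followed by 480 nm absorbance every 20 s over 4 min.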
* marks the source's active call; other numbers are inactive results; [ ] = another dose, or the depositor's remark. Unless noted, calls follow the shape of the full dose curve. Potency is read from the fitted curve at half-maximal effect.

For O=c1[nH]c2cc3c(cc2cc1C(c1nnnn1Cc1ccccc1)N1CCCc2ccccc21)OCO3 (stereo not drawn) the results were Anthrax LT inh -10%, AmpC nodet inh 3.2µM*, Prx2 Sm inh >57 and AmpC inh det 8%.
Screening Cc1ccc(/C(C#N)=C\c2cn(C)c3ccccc23)cc1 returned Anthrax LT inh 7.9µM*, AmpC nodet inh -10%, Prx2 Sm inh >57 and AmpC inh det -9%.
For Cc1ccc(-c2csc(N3CCC(C(N)=O)(N4CCCCC4)CC3)n2)cc1 the results were Anthrax LT inh -2%, AmpC nodet inh 4µM*[single pt active], Prx2 Sm inh >57 and AmpC inh det 14%.
`N#Cc1nc(-c2ccccc2F)oc1N1CCCC1` gave Anthrax LT inh 4%, AmpC nodet inh 14%, Prx2 Sm inh >57 and AmpC inh det -4%.
For COc1ccccc1NC(=O)C1=C(C)Nc2ncnn2C1c1cccs1 (stereo not drawn) the results were Anthrax LT inh inconclusive, AmpC nodet inh 10%, Prx2 Sm inh >57 and AmpC inh det -2%.
Screening O=C(NCCN1C(=O)C2C3C=CC(C3)C2C1=O)NCc1ccccc1 (stereo not drawn) returned Anthrax LT inh -5%, AmpC nodet inh 4µM*[single pt active], Prx2 Sm inh >57 and AmpC inh det 12%.
Cc1ccc(C(=O)O[C@@H](C(=O)O)[C@@H](OC(=O)c2ccc(C)cc2)C(=O)O)cc1 (tested in a mixture with another compound) was read as Anthrax LT inh 3%, AmpC nodet inh 0%, Prx2 Sm inh >57 and AmpC inh det -2%.
For CS(=O)(=O)Nc1ccc(Nc2c3ccccc3nc3ccccc23)cc1 the results were Anthrax LT inh inconclusive, AmpC nodet inh -9%[5.75 µM], Prx2 Sm inh >57 and AmpC inh det -4%[5.75 µM].
Screening c1cncc(-c2cc(NCc3cccs3)ncn2)c1 returned Anthrax LT inh 15%, AmpC nodet inh 8%, Prx2 Sm inh >57 and AmpC inh det 8%.
Screening CN(CCc1ccc(Cl)c(Cl)c1)C[C@@H](O)COc1ccc(NS(C)(=O)=O)cc1 returned Anthrax LT inh inconclusive, AmpC nodet inh 67%, Prx2 Sm inh >57 and AmpC inh det -2%.
`NCc1ccccc1CC(=O)N[C@@H]1C(=O)N2C(C(=O)O)=C(CSc3nnnn3CC(=O)O)CS[C@@H]12` gave Anthrax LT inh 1%[3.58 µM], AmpC nodet inh -15%[12.8 µM], Prx2 Sm inh >57 and AmpC inh det -4%[12.8 µM].
`CCOC(=O)C1CCCN(c2c(NCC3CCCO3)c(=O)c2=O)C1` (stereo not drawn) gave Anthrax LT inh -6%, AmpC nodet inh 3.2µM*[single pt active], Prx2 Sm inh >57 and AmpC inh det 11%.
COc1cc2c(cc1OC)-c1nnnn1C(C)(C)C2 was read as Anthrax LT inh -13%, AmpC nodet inh 11% and AmpC inh det -4%.
For O=C(CC1Oc2ccccc2NC1=O)NCCCN1CCN(C2CCCCC2)CC1 (stereo not drawn) the results were Anthrax LT inh -8%, AmpC nodet inh 4µM*[single pt active], Prx2 Sm inh inconclusive and AmpC inh det 17%.
COc1cccc(OC)c1C(=O)Nc1c(C)n(C)n(-c2ccccc2)c1=O was read as Anthrax LT inh -10%, AmpC nodet inh 4%, Prx2 Sm inh >57 and AmpC inh det 1%.
For O=C1Nc2ccccc2SC(c2ccccc2)C1O (stereo not drawn) the results were Anthrax LT inh -17%, AmpC nodet inh 13µM*[single pt active], Prx2 Sm inh >57 and AmpC inh det -6%.
For N[C@H](C(=O)O)C1[C@H](C(=O)O)[C@H]1C(=O)O (stereo partly drawn) the results were Anthrax LT inh 0%, AmpC nodet inh 3%, Prx2 Sm inh >57 and AmpC inh det 0%.
Screening CCN1CCN(CC(O)COc2ccc(C(C)=O)cc2)CC1 (stereo not drawn) returned Anthrax LT inh -4%, AmpC nodet inh 4µM*[single pt active], Prx2 Sm inh >57 and AmpC inh det 14%.
Screening O=C(COC(=O)C1CCN(S(=O)(=O)c2cccs2)CC1)c1cc2ccccc2o1 returned Anthrax LT inh -8%, AmpC nodet inh 10µM*, Prx2 Sm inh >57 and AmpC inh det -2%.
Screening Oc1cc(Cl)c(Cl)cc1Cl returned Anthrax LT inh inconclusive, AmpC nodet inh -18% and AmpC inh det 6%.
`COC(=O)C/C=C\[C@@H](C)[C@@H](/C=N\OC[C@@H](O)[C@H]1O[C@H]2OC(C)(C)O[C@H]2[C@@H]1O)OC` gave Anthrax LT inh 0%[8 µM].
`CCOC(=O)N1CCN(c2c(NCc3ccccn3)c(=O)c2=O)CC1` gave Anthrax LT inh -14%, AmpC nodet inh 4µM*[single pt active], Prx2 Sm inh >57 and AmpC inh det 15%.
O=C(CCCn1c(=O)[nH]c2ccccc2c1=O)N1CCN(c2ccccn2)CC1 was read as Anthrax LT inh 12%, AmpC nodet inh 3.2µM*[single pt active], Prx2 Sm inh >57 and AmpC inh det 12%.
